Assay results: PMC7862700, “An all-to-all approach to the identification of sequence-specific readers for epigenetic DNA modifications on cytosine”

Assays:
Assay in all cases: DAPPL (digital affinity profiling via proximity ligation, sequencing); 10 mM Tris-HCl pH 7.5, 50 mM NaCl, 1 mM DTT, 4% glycerol, room temperature, 30 min; GST-TFs on glutathione beads, 16-mer random dsDNA library, 0.1% formaldehyde crosslink after washing; high values mean tight binding
Details in all cases: protein: recombinant; tags: N-terminal GST; dsDNA, one strand shown
FLI1 = molecular target: T1, FLI1 (Homo sapiens, UniProt Q01543 1-452)
T1 sequence: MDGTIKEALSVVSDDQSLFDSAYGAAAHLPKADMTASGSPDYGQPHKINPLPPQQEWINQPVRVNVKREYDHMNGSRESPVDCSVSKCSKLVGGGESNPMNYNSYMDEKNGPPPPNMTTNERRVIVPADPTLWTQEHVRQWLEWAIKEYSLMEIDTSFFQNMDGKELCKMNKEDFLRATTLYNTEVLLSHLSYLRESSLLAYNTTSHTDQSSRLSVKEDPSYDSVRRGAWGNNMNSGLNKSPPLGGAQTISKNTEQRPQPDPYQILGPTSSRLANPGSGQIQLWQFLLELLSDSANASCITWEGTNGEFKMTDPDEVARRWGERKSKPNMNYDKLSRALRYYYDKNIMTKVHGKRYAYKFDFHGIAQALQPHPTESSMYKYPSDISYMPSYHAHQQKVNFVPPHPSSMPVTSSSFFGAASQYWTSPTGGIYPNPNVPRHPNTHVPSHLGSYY
In short: (§1)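 Pools were built from human transcription factors expressed in yeast as GST fusions, captured on glutathione beads and DNA-barcoded, along with a tag-only sample. Incubation with 200 nmole of a 16-mer random double-stranded DNA library lasted 30 min at room temperature in Tris/NaCl/DTT/glycerol buffer, and was followed by washing, 0.1% formaldehyde crosslinking, proximity ligation, PCR amplification and Illumina NextSeq500 sequencing. Binding signal is the quotient of each hexamer's read frequency for a factor and its frequency for the tag-only sample.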

ELK1 = molecular target: T2, ELK1 (Homo sapiens, UniProt P19419 1-428)
T2 sequence: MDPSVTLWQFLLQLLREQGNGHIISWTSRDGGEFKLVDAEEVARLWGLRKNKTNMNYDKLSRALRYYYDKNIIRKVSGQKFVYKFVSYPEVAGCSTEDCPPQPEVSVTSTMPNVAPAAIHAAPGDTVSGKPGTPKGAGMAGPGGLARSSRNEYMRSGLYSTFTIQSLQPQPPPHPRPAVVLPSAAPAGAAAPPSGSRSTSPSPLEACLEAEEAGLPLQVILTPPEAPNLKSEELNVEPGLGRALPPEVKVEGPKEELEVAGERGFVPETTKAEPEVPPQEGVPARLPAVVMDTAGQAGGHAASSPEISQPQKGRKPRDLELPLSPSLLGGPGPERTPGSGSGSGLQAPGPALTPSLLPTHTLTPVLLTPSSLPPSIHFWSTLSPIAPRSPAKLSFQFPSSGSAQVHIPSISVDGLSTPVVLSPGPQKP
In short: as §1

GABPA = molecular target: T3, GABPA (Homo sapiens, UniProt Q06546 1-454)
T3 sequence: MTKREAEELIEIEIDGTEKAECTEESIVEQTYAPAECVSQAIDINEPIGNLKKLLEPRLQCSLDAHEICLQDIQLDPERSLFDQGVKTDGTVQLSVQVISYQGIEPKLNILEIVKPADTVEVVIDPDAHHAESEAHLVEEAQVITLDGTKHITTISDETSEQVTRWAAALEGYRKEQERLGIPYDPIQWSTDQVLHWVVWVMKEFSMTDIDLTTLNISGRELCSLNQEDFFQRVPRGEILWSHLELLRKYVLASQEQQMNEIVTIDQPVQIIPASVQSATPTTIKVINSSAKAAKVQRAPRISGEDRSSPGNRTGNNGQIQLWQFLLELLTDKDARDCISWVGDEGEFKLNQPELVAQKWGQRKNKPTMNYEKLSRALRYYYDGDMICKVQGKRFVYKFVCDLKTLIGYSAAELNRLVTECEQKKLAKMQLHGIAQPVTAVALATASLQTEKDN
In short: as §1

ERG = molecular target: T4, ERG (Homo sapiens, UniProt P11308 1-479)
T4 sequence: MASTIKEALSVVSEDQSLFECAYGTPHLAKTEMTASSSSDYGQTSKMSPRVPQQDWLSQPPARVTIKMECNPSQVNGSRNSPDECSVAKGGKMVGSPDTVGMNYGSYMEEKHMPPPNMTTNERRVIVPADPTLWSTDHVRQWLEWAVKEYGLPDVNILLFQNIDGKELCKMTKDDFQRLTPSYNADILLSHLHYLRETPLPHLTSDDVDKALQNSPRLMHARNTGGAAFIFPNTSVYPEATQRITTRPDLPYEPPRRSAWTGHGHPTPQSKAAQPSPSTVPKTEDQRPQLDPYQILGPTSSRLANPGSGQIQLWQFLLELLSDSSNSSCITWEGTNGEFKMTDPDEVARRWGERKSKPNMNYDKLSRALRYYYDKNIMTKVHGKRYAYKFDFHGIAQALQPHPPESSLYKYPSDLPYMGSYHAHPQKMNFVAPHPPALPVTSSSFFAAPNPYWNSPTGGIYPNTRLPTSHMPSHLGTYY
In short: as §1

ELF1 = ELF1 (Homo sapiens, UniProt P32519 1-619)
In short: as §1

EHF = molecular target: T5, EHF (Homo sapiens, UniProt Q9NZC4 1-300)
T5 sequence: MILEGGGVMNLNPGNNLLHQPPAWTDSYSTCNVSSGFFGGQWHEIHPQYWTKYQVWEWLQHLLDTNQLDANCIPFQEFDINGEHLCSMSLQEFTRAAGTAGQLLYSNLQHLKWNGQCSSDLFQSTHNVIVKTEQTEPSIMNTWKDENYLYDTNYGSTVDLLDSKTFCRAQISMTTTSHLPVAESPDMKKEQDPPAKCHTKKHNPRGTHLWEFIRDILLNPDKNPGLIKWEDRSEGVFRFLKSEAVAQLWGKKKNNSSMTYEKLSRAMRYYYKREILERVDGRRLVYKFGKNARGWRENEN
In short: as §1

SPI1 = SPI1 (Homo sapiens, UniProt P17947 1-270)
In short: as §1

SPIB = SPIB (Homo sapiens, UniProt Q01892 1-262)
In short: as §1

ELK3 = molecular target: T6, ELK3 (Homo sapiens, UniProt P41970 1-407)
T6 sequence: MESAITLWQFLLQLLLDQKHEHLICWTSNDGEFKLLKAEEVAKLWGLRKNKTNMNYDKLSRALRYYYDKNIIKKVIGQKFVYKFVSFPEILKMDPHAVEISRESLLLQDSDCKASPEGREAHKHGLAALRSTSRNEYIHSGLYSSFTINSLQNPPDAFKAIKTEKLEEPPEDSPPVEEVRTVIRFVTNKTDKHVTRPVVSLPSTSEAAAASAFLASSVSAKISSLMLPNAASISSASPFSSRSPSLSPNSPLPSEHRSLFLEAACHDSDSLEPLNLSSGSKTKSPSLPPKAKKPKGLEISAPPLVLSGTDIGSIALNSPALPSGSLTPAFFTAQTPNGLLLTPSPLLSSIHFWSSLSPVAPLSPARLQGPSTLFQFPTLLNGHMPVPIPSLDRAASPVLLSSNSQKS
In short: as §1

Chain of SPIB (Q01892 whole entry): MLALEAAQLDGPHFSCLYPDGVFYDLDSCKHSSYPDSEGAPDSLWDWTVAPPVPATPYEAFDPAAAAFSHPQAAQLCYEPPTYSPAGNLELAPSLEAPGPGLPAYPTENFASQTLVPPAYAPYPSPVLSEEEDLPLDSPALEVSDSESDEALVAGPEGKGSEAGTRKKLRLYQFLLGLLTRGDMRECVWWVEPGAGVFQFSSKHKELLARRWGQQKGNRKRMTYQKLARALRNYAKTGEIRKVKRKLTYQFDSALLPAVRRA
Chain of ELF1 (P32519 whole entry): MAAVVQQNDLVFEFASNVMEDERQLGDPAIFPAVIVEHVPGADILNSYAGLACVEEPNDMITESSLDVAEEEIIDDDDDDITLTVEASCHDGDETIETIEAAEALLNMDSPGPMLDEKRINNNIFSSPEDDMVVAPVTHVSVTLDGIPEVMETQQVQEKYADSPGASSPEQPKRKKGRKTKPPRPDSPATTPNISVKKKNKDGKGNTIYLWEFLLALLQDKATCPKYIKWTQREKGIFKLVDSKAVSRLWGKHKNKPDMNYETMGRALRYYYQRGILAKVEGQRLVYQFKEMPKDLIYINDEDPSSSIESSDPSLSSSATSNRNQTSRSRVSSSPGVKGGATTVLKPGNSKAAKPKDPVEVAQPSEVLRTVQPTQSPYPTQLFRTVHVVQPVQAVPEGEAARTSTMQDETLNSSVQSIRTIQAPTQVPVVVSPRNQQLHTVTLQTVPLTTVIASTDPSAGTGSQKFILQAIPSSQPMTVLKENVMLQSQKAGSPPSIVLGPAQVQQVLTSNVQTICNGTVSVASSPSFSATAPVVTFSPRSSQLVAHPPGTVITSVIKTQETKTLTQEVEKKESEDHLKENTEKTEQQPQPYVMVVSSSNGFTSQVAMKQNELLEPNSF

Sequence	binding signal (FLI1)	binding signal (ELK1)	binding signal (GABPA)	binding signal (ERG)	binding signal (ELF1)	binding signal (EHF)	binding signal (SPI1)	binding signal (SPIB)	binding signal (ELK3)
GAAAAT	1.16 fold enrichment (6-mer frequency, TF over GST control)	1.07 fold enrichment (6-mer frequency, TF over GST control)	1.16 fold enrichment (6-mer frequency, TF over GST control)	1.07 fold enrichment (6-mer frequency, TF over GST control)	1.04 fold enrichment (6-mer frequency, TF over GST control)	1.14 fold enrichment (6-mer frequency, TF over GST control)	1.14 fold enrichment (6-mer frequency, TF over GST control)	1.18 fold enrichment (6-mer frequency, TF over GST control)	1.04 fold enrichment (6-mer frequency, TF over GST control)
CCCATT	1.36 fold enrichment (6-mer frequency, TF over GST control)	1.25 fold enrichment (6-mer frequency, TF over GST control)	1.46 fold enrichment (6-mer frequency, TF over GST control)	1.41 fold enrichment (6-mer frequency, TF over GST control)	1.39 fold enrichment (6-mer frequency, TF over GST control)	1.24 fold enrichment (6-mer frequency, TF over GST control)	1.47 fold enrichment (6-mer frequency, TF over GST control)	1.27 fold enrichment (6-mer frequency, TF over GST control)	1.41 fold enrichment (6-mer frequency, TF over GST control)
AAGGAT	1.14 fold enrichment (6-mer frequency, TF over GST control)	1.19 fold enrichment (6-mer frequency, TF over GST control)	1.12 fold enrichment (6-mer frequency, TF over GST control)	1.17 fold enrichment (6-mer frequency, TF over GST control)	1.22 fold enrichment (6-mer frequency, TF over GST control)	1.25 fold enrichment (6-mer frequency, TF over GST control)	1.12 fold enrichment (6-mer frequency, TF over GST control)	1.19 fold enrichment (6-mer frequency, TF over GST control)	1.13 fold enrichment (6-mer frequency, TF over GST control)
CCTAAT	1.32 fold enrichment (6-mer frequency, TF over GST control)	1.12 fold enrichment (6-mer frequency, TF over GST control)	1.29 fold enrichment (6-mer frequency, TF over GST control)	1.34 fold enrichment (6-mer frequency, TF over GST control)	1.39 fold enrichment (6-mer frequency, TF over GST control)	1.28 fold enrichment (6-mer frequency, TF over GST control)	1.34 fold enrichment (6-mer frequency, TF over GST control)	1.44 fold enrichment (6-mer frequency, TF over GST control)	1.29 fold enrichment (6-mer frequency, TF over GST control)
TTATAC	1.55 fold enrichment (6-mer frequency, TF over GST control)	1.42 fold enrichment (6-mer frequency, TF over GST control)	1.39 fold enrichment (6-mer frequency, TF over GST control)	1.35 fold enrichment (6-mer frequency, TF over GST control)	1.4 fold enrichment (6-mer frequency, TF over GST control)	1.42 fold enrichment (6-mer frequency, TF over GST control)	1.3 fold enrichment (6-mer frequency, TF over GST control)	1.43 fold enrichment (6-mer frequency, TF over GST control)	1.35 fold enrichment (6-mer frequency, TF over GST control)
CTTCAT	1.6 fold enrichment (6-mer frequency, TF over GST control)	1.45 fold enrichment (6-mer frequency, TF over GST control)	1.45 fold enrichment (6-mer frequency, TF over GST control)	1.4 fold enrichment (6-mer frequency, TF over GST control)	1.52 fold enrichment (6-mer frequency, TF over GST control)	1.31 fold enrichment (6-mer frequency, TF over GST control)	1.49 fold enrichment (6-mer frequency, TF over GST control)	1.48 fold enrichment (6-mer frequency, TF over GST control)	1.38 fold enrichment (6-mer frequency, TF over GST control)
TGCTCT	1.34 fold enrichment (6-mer frequency, TF over GST control)	1.48 fold enrichment (6-mer frequency, TF over GST control)	1.35 fold enrichment (6-mer frequency, TF over GST control)	1.26 fold enrichment (6-mer frequency, TF over GST control)	1.34 fold enrichment (6-mer frequency, TF over GST control)	1.19 fold enrichment (6-mer frequency, TF over GST control)	1.42 fold enrichment (6-mer frequency, TF over GST control)	1.42 fold enrichment (6-mer frequency, TF over GST control)	1.3 fold enrichment (6-mer frequency, TF over GST control)
CACAAG	1.2 fold enrichment (6-mer frequency, TF over GST control)	1.17 fold enrichment (6-mer frequency, TF over GST control)	1.15 fold enrichment (6-mer frequency, TF over GST control)	1.09 fold enrichment (6-mer frequency, TF over GST control)	1.18 fold enrichment (6-mer frequency, TF over GST control)	1.14 fold enrichment (6-mer frequency, TF over GST control)	1.12 fold enrichment (6-mer frequency, TF over GST control)	1.13 fold enrichment (6-mer frequency, TF over GST control)	1.16 fold enrichment (6-mer frequency, TF over GST control)
